# According to PubChem BioAssay (NCATS):
# Records with an inconclusive call do not appear. Entries that show only a call come without a potency. Active and inactive are the calls of the source. The call rests on the fitted dose curve; in most records, active means well fitted curve in the direction sought with a large enough effect; inconclusive means small, poorly fitted or top-dose-only effect, or another doubt; inactive means no such curve, though single readings can be large; an effect the other way counts as inactive or inconclusive.
# Key:
# [1] = Quantitative High-Throughput drug screen in 47 multiple myeloma cell lines against the NCATS MIPE library collection: Delta47_JCRB cell viability assay (AID 1918925; further: nearly all actives have a fitted effect of over 45% in size); settings: Delta47 myeloma viability, CellTiter-Glo ATP, 48 h; series mostly up to 45.8 µM
# How it was run: (§1)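 Steps: seed 500 cells per well; pin-transfer MIPE 4.0 library; incubate 48 h at 37C, 5% CO2, humidified; add CellTiter-Glo, 5 min room temperature; read luminescence.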
# [2] = Quantitative High-Throughput drug screen in 47 multiple myeloma cell lines against the NCATS MIPE library collection: EJM_DSMZ cell viability assay (AID 1918926; further: nearly all actives have a fitted effect of over 30% in size); settings: EJM myeloma cell viability, CellTiter-Glo ATP, 48 h; series mostly up to 45.8 µM
# How it was run: as §1
# [3] = Quantitative High-Throughput drug screen in 47 multiple myeloma cell lines against the NCATS MIPE library collection: AMO1_DSMZ cell viability assay (AID 1918927; further: nearly all actives have a fitted effect of over 30% in size); settings: AMO1 myeloma cells viability, CellTiter-Glo ATP luminescence, 48 h; series mostly up to 45.8 µM
# How it was run: as §1
# [4] = Quantitative High-Throughput drug screen in 47 multiple myeloma cell lines against the NCATS MIPE library collection: ARD_JJKsccE7 cell viability assay (AID 1918929); settings: ARD myeloma cell line viability, CellTiter-Glo, 48 h; series mostly up to 45.8 µM
# How it was run: as §1
# [5] = Quantitative High-Throughput drug screen in 47 multiple myeloma cell lines against the NCATS MIPE library collection: KMM1_JCRB cell viability assay (AID 1918960); settings: KMM1 myeloma viability, CellTiter-Glo ATP luminescence, 48 h; series mostly up to 45.8 µM; further: nearly all actives have a fitted effect of over 30% in size
# How it was run: (§2)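 Viability screen: myeloma cells (500/well) incubated 48 h at 37 °C, humidified 5% CO2, with pinned library compounds; CellTiter-Glo added, luminescence read; DMSO wells set 100%, medium-only wells 0%.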
# [6] = Quantitative High-Throughput drug screen in 47 multiple myeloma cell lines against the NCATS MIPE library collection: ARP1_JJKsccF8 cell viability assay (AID 1918928; further: nearly all actives have a fitted effect of over 40% in size); settings: ARP1 myeloma cells viability, CellTiter-Glo ATP, 48 h; series mostly up to 45.8 µM
# How it was run: as §2
# [7] = Quantitative High-Throughput drug screen in 47 multiple myeloma cell lines against the NCATS MIPE library collection: Karpas620_DSMZ cell viability assay (AID 1918959); settings: Karpas620 myeloma viability, CellTiter-Glo ATP luminescence, 48 h; series mostly up to 45.8 µM; further: nearly all actives have a fitted effect of over 30% in size
# How it was run: (§3)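 Relative luminescence from CellTiter-Glo served as the viability signal, referenced to DMSO-treated (100%) and cell-free medium (0%) controls. Treatment lasted 48 hours at 37C with 500 cells per well.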
# [8] = Quantitative High-Throughput drug screen in 47 multiple myeloma cell lines against the NCATS MIPE library collection: Karpas417_ECACC cell viability assay (AID 1918961); settings: Karpas417 myeloma viability, CellTiter-Glo ATP luminescence, 48 h; viability (% of DMSO): at 45.8 µM (top of the series)
# How it was run: as §3
# [9] = Quantitative High-Throughput drug screen in 47 multiple myeloma cell lines against the NCATS MIPE library collection: KHM11_PLB cell viability assay (AID 1918962); settings: KHM11 myeloma cell viability, CellTiter-Glo ATP luminescence, 48 h; series mostly up to 45.8 µM; further: nearly all actives have a fitted effect of over 35% in size
# How it was run: as §3
# [10] = Quantitative High-Throughput drug screen in 47 multiple myeloma cell lines against the NCATS MIPE library collection: JIM3_ECACC cell viability assay (AID 1918963; further: nearly all actives have a fitted effect of over 35% in size); settings: JIM3 myeloma viability, CellTiter-Glo ATP, 48 h; series mostly up to 45.8 µM
# How it was run: as §3
# [11] = Quantitative High-Throughput drug screen in 47 multiple myeloma cell lines against the NCATS MIPE library collection: JIM1_ECACC cell viability assay (AID 1918964); settings: JIM1 myeloma viability, CellTiter-Glo ATP luminescence, 48 h; series mostly up to 45.8 µM
# How it was run: as §1
# Potency means the concentration at half of the fitted maximal effect.
Structure (SMILES),Potency [1],Potency [2],Potency [3],Potency [4],Potency [5],Potency [6],Potency [7],Potency [8],Potency [9],Potency [10],Potency [11]
CC[C@]12C=CCN3CC[C@@]4(c5cc([C@@]6(C(=O)OC)C[C@H]7C[C@@H](C(C)(F)F)CN(Cc8c6[nH]c6ccccc86)C7)c(OC)cc5N(C)[C@H]4[C@@](O)(C(=O)OC)[C@H]1OC(C)=O)[C@@H]32,0.0093 µM (active),0.118 µM (active),0.0059 µM (active),0.0042 µM (active),0.0083 µM (active),,,,,,
CC(=O)ON=C1C(c2c(O)[nH]c3cc(Br)ccc23)=Nc2ccccc21,5.26 µM (active),11.8 µM (active),1.87 µM (active),5.26 µM (active),5.9 µM (active),10.5 µM (active),4.69 µM (active),5.26 µM (active),13.2 µM (active),2.96 µM (active),3.72 µM (active)
CC(C)(O)CC[C@@H](O)[C@](C)(O)[C@H]1CC[C@@]2(O)C3=CC(=O)[C@@H]4C[C@@H](O)[C@@H](O)C[C@]4(C)[C@@H]3CC[C@]12C,inactive,inactive,inactive,inactive,inactive,inactive,inactive,,,inactive,inactive
C#C[C@]1(O)CC[C@@H]2[C@@H]3CCC4=CC(=O)CC[C@@H]4[C@H]3CC[C@@]21CC,inactive,inactive,,,inactive,inactive,inactive,inactive,inactive,inactive,inactive
CC(=O)OCC(=O)[C@@]1(O)CC[C@H]2[C@@H]3CCC4=CC(=O)CC[C@]4(C)[C@@H]3C(=O)C[C@@]21C,,inactive,inactive,inactive,inactive,,inactive,,inactive,inactive,inactive
